Experimental data published in PubChem BioAssay (NCI).
This is part of a sample that, as a whole, favours compounds with a hit. Of some 83,000 tested, about 20% had one in any assay.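 Testing used 96-well plates and a 48-hour single-concentration exposure. Example: -40 means 40% of the starting cells died.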 Active and inactive are the calls of the source. The calls were made as follows: active = growth percent below 10; inactive = the rest.

Each molecule was assayed on SN12C renal (assay: NCI-60 one-dose screen, 48 h (100 = growth as untreated, 0 = no growth, -100 = all killed)). Details: 10 µM.

| SMILES | growth |
| --- | --- |
| Cc1ccc(/C=C/C(=O)c2ccc(NC(=O)CSc3nnc(-c4c[nH]c5ccccc45)n3-c3ccccc3)cc2)cc1 | 76.1% (inactive) |
| CCCn1c(O)c(N=Nc2nc(-c3cc4ccccc4oc3=O)cs2)c2cc(Br)ccc21 | 95.2% (inactive) |
| COc1ccc2[nH]c(=O)c(CSc3nccc(-c4ccc(Cl)cc4)n3)cc2c1 | 34.4% (inactive) |
| COc1cc(/C=C/C(=O)c2cc(OC)c(OC)c(OC)c2)ccc1Oc1nc(Nc2ccc(F)cc2)nc(N(C)C)n1 | -89.3% (active) |
| c1ccc(C(=C(c2ccc(OCCN3CCCCC3)cc2)c2ccc(OCCN3CCCCC3)cc2)C2CCCC2)cc1 | -8.67% (active) |
| Cc1ccc(/C=C(\C#N)n2nnc3c(F)cccc32)cc1 | 4.19% (active) |
| O=C1Nc2ccc(F)cc2/C1=C/c1cccc(OCc2ccccn2)c1 | 9.51% (active) |
| Cc1ccc(-c2cc(C(=O)N=Nc3c(O)[nH]c4ccc(Br)cc34)c3ccccc3n2)cc1 | 48.6% (inactive) |
| Cc1cc(C)nc(NS(=O)(=O)c2ccc(N/C(N)=N/c3nccc(-c4ccccc4)n3)cc2)n1 | 73.6% (inactive) |
| COc1ccc(NC(=O)Nc2ccc(OCC(=O)N=Nc3c(O)[nH]c4ccc([N+](=O)[O-])cc34)cc2)cc1 | 72.5% (inactive) |
| COc1ccc(-c2nc(Nc3ccccc3S(N)(=O)=O)c3ccccc3n2)cc1 | 26.3% (inactive) |
| CCCCCc1ccc(S(=O)(=O)N(C(C)=O)c2cc(-c3csc(N(C)C(C)=O)n3)ccc2N2CCN(C)CC2)cc1 | 21.2% (inactive) |
| NS(=O)(=O)c1ccc(N=Nc2c(O)n(CC(=O)Nc3ccccc3Br)c3ccccc23)cc1 | 47.6% (inactive) |
| CN(C)c1nc(NCCNS(=O)(=O)c2ccc(C(=O)/C=C/c3ccccc3)cc2)nc(Nc2ccc(F)cc2)n1 | -89% (active) |
| CC1=C2C(=C[C@@](C)(COCOCCCl)[C@@H]2O)C(=O)[C@](C)(O)C12CC2 | -63% (active) |
| COC[C@@H](CC(C)C)N=C1NC(=O)/C(=C/c2ccc3ncoc3c2)N1 | 15.1% (inactive) |
| CC1=C2C(=C[C@@](C)(CO)[C@@H]2O)/C(=N\N)[C@](C)(O)C12CC2 | 0.386% (active) |
| CN1CCc2c(sc3ncnc(N/N=C/c4ccc5ccccc5c4)c23)C1 | 72.4% (inactive) |
| Cc1cccc(-c2nc(Nc3ccccc3C(=O)O)c3ccccc3n2)c1 | 40.7% (inactive) |

| SMILES | growth |
| --- | --- |
| COc1ccc2[nH]c(O)c(N=NC(=O)COc3ccc(NC(=O)Nc4ccc(Cl)cc4)cc3)c2c1 | 15.9% (inactive) |
| CN1CCN(Cc2ccc(NC(=O)c3cncc(C#Cc4cnc5ccc(N[C@H]6CCOC6)nn45)c3)cc2C(F)(F)F)CC1 | -93.1% (active) |
| N#Cc1c(Cl)nc(SCc2ccc(F)cc2)nc1-c1ccc(F)cc1 | 80.9% (inactive) |
| CONC[C@]1(C)C=C2C(=O)[C@](C)(O)C3(CC3)C(C)=C2[C@H]1O | -6.45% (active) |
| CCCCOc1ccc(Nc2nc3ccccc3nc2Nc2ccc(OCCCC)cc2)cc1 | 95.9% (inactive) |
| C=C1CCC2C3(C)COC(c4cccc(F)c4)OC3CCC2(C)C1CC(O)C1=CCOC1=O (configuration not stated) | 44.3% (inactive) |
| COc1ccc(/C=N/N=C(\C)c2ccc3c(c2)Nc2ccccc2S3)cc1O | 70.1% (inactive) |
| O=S(=O)(Nc1ncccn1)c1ccc(-n2c(-c3ccc(Br)cc3)nc(-c3ccccc3)c2-c2ccccc2)cc1 | 35.9% (inactive) |
| C[C@H]1[C@H](C)CC[C@]2(COC(=O)CCC(=O)NCC#CCN3CCNCC3)CC[C@]3(C)C(=CC[C@@H]4[C@@]5(C)CCCNC(C)(C)[C@@H]5CC[C@]43C)[C@H]12 | 64.9% (inactive) |
| CN1CCN(Cc2ccc(C(=O)Nc3cccc(Nc4ccc5c(O)cccc5n4)c3)cc2C(F)(F)F)CC1 | 1.56% (active) |
| CC(=O)Nc1ccc(-c2cn(-c3cccc(C(=O)Nc4cccc(OC(F)(F)F)c4)c3)nn2)cn1 | 114% (inactive) |
| CCOC(=O)C1=C(N)N(c2ccccc2)C2=C(C(=O)CC(C)(C)C2)C1c1ccccc1OC (configuration not stated) | 92.6% (inactive) |
| O=c1[nH]c2ccccc2cc1CSc1ccc(Nc2nccc(-c3ccc(C(F)(F)F)cc3)n2)cc1 | -19.7% (active) |
| COC(=O)C[C@](O)(CCCC(C)(C)O)C(=O)O[C@H]1C(OC)=C[C@@]23CCC(=O)N2CCc2cc4c(cc2[C@@H]13)OCO4 | 115% (inactive) |
| COc1ccc2[nH]c(O)c(N=NC(=O)c3cc(-c4ccc(C)cc4)nc4ccccc34)c2c1 | 92.1% (inactive) |
| COc1ccc(CN2[C@H](C(=O)NCc3ccc(C(=O)NO)cc3)Cc3c([nH]c4ccccc34)[C@H]2C2CC2)cc1 | 70.5% (inactive) |
| COc1ccc(C2N(c3ccc(Br)cc3)N=C(C(C)=O)N2[C@H]2[C@H](OC(C)=O)O[C@H](COC(C)=O)[C@@H](OC(C)=O)[C@@H]2OC(C)=O)cc1 (some centres not stated) | 79.7% (inactive) |
| CN(CCF)c1ccc(/C=C/C(=O)c2ccc(N)cc2O)cc1 | 76.2% (inactive) |
